PTK2B oligo ant: antagonists of Pyk2 self-association, primary screen, Q293 cells, FERM NanoBiT luminescence, HTS. Protein-tyrosine kinase 2-beta (Homo sapiens), Q14289. hits give low values. z-score (the deposit names both 25 µM and 10 µM). 0.83% of 99,000 active. AID 1347419, 2020;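 active = Z-score of -3 or lower, scaled per plate to the spread of control and sample wells; inactive = z-score above -3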;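 note: negative z-score means lost luminescence so less FERM oligomerization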
MRP reversal: reversal of MRP1-mediated doxorubicin resistance, primary screen, H69AR cells, doxorubicin co-treatment; H69AR cells + 2 uM doxorubicin, CellTiter-Glo, 72 h; differential viability (reversal), % at 10 µM; 0.04% of 85,000 active; AID 602, 2007;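 active = viability drop by adding the cancer drug above about 55%, with treated viability meeting a 40% cutoff, limit read from the data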;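 note: larger differential means the compound sensitizes cells more to doxorubicin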
Cav3 T inh: Cav3.2 calcium influx blockers – cell-based, Fluo-4 calcium fluorescence, FDSS, MLSMR library, primary screen | Voltage-dependent T-type calcium channel subunit alpha-1H (Homo sapiens), O95180 | AID 449739, 2010 | Cav3.2-expressing cells; hits give low values | B-score at 10 µM | 4% of 100,000 active;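 active = single-dose well whose peak fluorescence ratio is a statistical outlier from its plate by either plate-standardised score or position-corrected B-score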
CD11b adhes enh: enhancers of CD11b/CD18 adhesion to fibrinogen, primary screen, K562 cells, luminescence. ATPlite luminescence. activation, % at 10 µM. 0.07% of 93,000 active. AID 1499, 2009;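 active = 10 µM primary screen giving 50% or more activity, confirmed by 40% or more on retest at that dose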
Mac1 fbg inh: inhibitors of CD11b/CD18 adhesion to fibrinogen, primary screen, K562 cells, luminescence | 0.54% of 93,000 active | AID 1497, 2009 | inhibition, % at 10 µM | ATPlite luminescence; Mn2+ added to activate the integrin;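 active = primary inhibition of 50% or more at 10 µM, then 40% or more on retest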
MRP-1 activ: H69AR viability gain despite doxorubicin, primary screen, MRP-1 activator project, H69AR cells, CellTiter-Glo; viability rescue; 0.61% of 140,000 active; viability increase, % at 10 µM;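 active = viability gain under doxorubicin at or above a set limit, the compound median plus 3 SD, cut at about 4.7% in these data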;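 note: MRP-1 overexpressing cells given doxorubicin 25 µM after compound pretreatment; 18-22 h compound pretreatment then 72 h with doxorubicin before readout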
Numbers stand for hits; n = inactive; x = no result shown. Shown are actives, neighbours in structure and some others; about 4.1% of the full set was active somewhere.

SMILES	PTK2B oligo ant	MRP reversal	Cav3 T inh	CD11b adhes enh	Mac1 fbg inh	MRP-1 activ
CCc1nnc(NC(=O)c2ccc(Cl)c(S(=O)(=O)N3CCc4ccccc43)c2)s1	n	x	n	n	86	n
O=C(Nc1ccccc1-c1ccccc1)c1ccc(NC(=O)c2ccco2)cc1	n	n	-5.5	n	n	n
O=C(Cn1cnc2ccccc21)N/N=C/c1ccccc1[N+](=O)[O-]	n	x	x	n	n	n
O=C(CN(C1CCCCC1)S(=O)(=O)c1ccc(F)cc1)Nc1ccc2c(c1)OCO2	n	n	-5.56	x	x	n
CN(C(=O)c1cnc(N2CCN(c3ncccn3)CC2)c2ccccc12)c1ccc(Cl)cc1	n	n	x	n	n	n
Cc1ccc(NC(=O)N2CCC(O)(c3ccc(Cl)cc3)CC2)cc1	n	n	-4.27	n	n	n
Fc1ccc(-n2c(Cc3ccccc3)nnc2SCc2nc(-c3cccs3)no2)cc1	n	n	n	x	x	n
NS(=O)(=O)c1ccc(NC(=S)N2CCN(c3ccc(Cl)c(Cl)c3)CC2)cc1	n	x	x	x	x	n
COc1cccc(N=Nc2c(N)[nH]n3c(=O)cc(-c4ccccc4)nc23)c1	-3.6	x	x	x	x	n
COc1ccccc1OCC(=O)N1CCN(c2ccccc2OC)CC1	n	n	n	n	n	n
COC(=O)C(CC(=O)c1ccc(Cl)cc1)c1ccc(C)cc1 (stereo unspecified)	n	x	x	x	x	n
COCCNC(=O)CN(C(=O)CCC(=O)Nc1cc(C)on1)c1cccc(C)c1C	n	n	n	n	n	n
CCNc1nc(SCc2ccccc2)nc(N2CCOCC2)n1	n	n	-4.95	n	n	n
Cc1ccc(/C=N/N2CCN(Cc3cccc4ccccc34)CC2)o1	n	n	n	n	n	n
O=C(c1cc2ccccn2n1)N1CCN(c2ccccn2)CC1	x	n	n	n	n	n
Cc1n[nH]c(C)c1S(=O)(=O)N(CC(=O)N1CCc2ccccc21)c1ccc(C(C)C)cc1	x	n	3.05	n	n	n
Cc1cc(NC(=O)CCC(=O)N(CCc2ccccc2)C(C(=O)NC2CCCC2)c2ccco2)no1 (stereo unspecified)	n	n	-3.7	n	n	n
O=C(Nc1ccccc1-c1ccccc1)c1ccco1	n	n	n	n	n	n
Cc1ccc(C(C(=O)NC2CCCC2)N(C(=O)CCC(=O)Nc2cc(C)on2)c2ccccc2)cc1 (stereo unspecified)	n	n	n	x	x	n
CCCCCCc1cc2cc(-c3nnc(-c4ccccc4O)o3)c(=O)oc2cc1O	n	x	-3.52	n	97.5	n
CC(C)(C)OC(=O)N1CCC[C@H]1c1nnc(SCc2c(Cl)cccc2Cl)o1	n	n	-6.76	n	n	n
c1ccc(-c2noc(CSc3nnc(Cc4cccs4)n3-c3ccccc3)n2)cc1	n	n	-4.7	x	x	n
CCCCN(C)c1nc(-c2ccco2)c2c(c1C#N)CC(C)(C)OC2	x	n	-3.8	n	n	n
O=C(c1ccc2c(c1)OCO2)N1CCN(c2ccc(F)cc2)CC1	n	n	n	n	n	n
O=c1cc(N2CCOCC2)[nH]c(=O)n1Cc1ccc(F)cc1	x	n	n	n	n	n
SMILES	PTK2B oligo ant	MRP reversal	Cav3 T inh	CD11b adhes enh	Mac1 fbg inh	MRP-1 activ
O=C(Cc1ccccc1)NCc1ccc2c(c1)OCO2	n	n	n	n	n	n
O=c1oc2cc(O)ccc2c2oc3cc(O)ccc3c12	x	x	n	x	x	n
Cc1ccc2nc(/C(C#N)=C\c3cc(C)n(-c4cccc([N+](=O)[O-])c4)c3C)[nH]c2c1	n	n	-6.1	n	n	n
CC(=O)c1cccc(NC(=O)c2ccc3c(Cl)c4c(nc3c2)CCCC4)c1	x	x	x	n	n	n
O=C(O)CCn1c(SCc2ccccc2)nc2ccccc21	n	n	n	n	n	n
CC1(C)Cc2c(C#N)c(NCCCO)nc(-c3ccccc3)c2CO1	x	n	n	n	n	n
O=C(/C=C/c1ccc(Cl)cc1)N1CCN(c2ccccn2)CC1	x	x	x	x	x	n
COCCNC(=O)C1CC2Cn3c(nc4cc(Cl)c(Cl)cc43)C2N1C (stereo unspecified)	x	x	n	x	x	x
O=C(CCCSc1nc2ccccc2s1)NCc1ccc2c(c1)OCO2	x	x	x	n	n	n
CC(=O)N1CCC(N(C(=O)Nc2c(F)cccc2F)C(C)C)CC1	x	n	n	n	n	n
COc1ccc(-c2noc(CSc3nnc(Cc4ccccc4)n3-c3cccc(C)c3)n2)cc1OC	n	n	-5.5	n	n	n
O=C(NCC(=O)N(Cc1cccs1)C(C(=O)NC1CCCCC1)c1ccco1)c1ccco1 (stereo unspecified)	n	n	n	x	x	n
c1ccc(C2=Nn3c(nnc3-c3cc(-c4ccccc4)n[nH]3)SC2)cc1	-3.3	n	n	n	n	n
Nc1[nH]n2c(=O)c3c(nc2c1N=Nc1ccc(Cl)cc1)CCCC3	n	x	-8.7	x	x	n
Cc1[nH]n2c(=O)cc(-c3ccc([N+](=O)[O-])cc3)nc2c1-c1ccccc1	n	n	-4.4	x	x	x
O=S(=O)(c1cccc(S(=O)(=O)N2CCC(Cc3ccccc3)CC2)c1)N1CCOCC1	n	n	-5.91	x	x	n
O=c1c2ccccc2nc(SCc2nc(-c3ccccc3)no2)n1-c1ccc(F)cc1	x	n	-4.5	n	n	n
O=S(=O)(NCCc1csc(-c2ccccc2)n1)c1ccc2c(c1)OCCO2	n	n	-6.2	n	n	n
COc1cccc(/C=N/NC(=O)Cn2nc(C)c([N+](=O)[O-])c2C)c1O	x	x	x	n	n	6.6
NS(=O)(=O)c1ccc(NC(=O)C2CCCO2)cc1 (stereo unspecified)	x	n	n	n	n	n
O=C(CCSc1nnc2scc(-c3ccccc3)n12)Nc1nc(-c2ccccc2)ns1	n	n	-4.6	n	n	n
CCN(C(=O)c1ccc(S(C)(=O)=O)cc1)C12CC3CC(CC(C3)C1)C2	x	x	x	n	n	n
COc1cc(NC(=S)NC(=O)c2ccc(C(C)(C)C)cc2)ccc1NC(=O)c1cccs1	x	x	x	n	n	n
O=C1CCC(C(=O)OCC(=O)N2N=C3/C(=C/c4ccccc4)CCCC3C2c2ccccc2)N1 (stereo unspecified)	n	n	n	n	n	n
Cc1[nH]n2c(=O)c3c(nc2c1-c1ccccc1)CCC3	n	n	n	n	n	n
O=C(CSCc1ccccc1Cl)Nc1ccc2c(c1)OCCO2	n	x	n	x	x	n
COc1ccccc1N1CCN(C(=O)COc2ccc(Cl)cc2)CC1	n	n	n	n	n	6.6
